Potency and affinity values are given separately. Active and inactive are the calls of the source. How the calls were made is not given here.

The nature of assay [1]: A549 cell cytotoxicity, dose response, cytotoxicity control, plate reader, cherry-pick, antagonist series (AID 743412).
Assay [2] in a line: toxicity toward HepG2 liver cells – cell-based, plate reader, cherry-pick, antagonist series, cytotoxicity control, dose response (AID 743416).
The target in assay [3] is Melanocortin receptor 4 (Homo sapiens) (UniProt P32245). Kind of assay: blockade of melanocortin 4 receptor signaling – cell-based, plate reader, cherry pick, counter-screen for LGR2 antagonist project, dose response (AID 743444).

In the case of `COc1ccccc1CNS(=O)(=O)c1ccc(N2CCCC2)cc1Br`, the outcome in assay [1], in assay [2] and in assay [3] was inactive.
As to `COc1ccc(-c2cc(C)nc3c(-c4ccccc4)cnn23)cc1`, the result in assay [1] and in assay [2] was inactive.
In the case of `COc1ccc2c3c([nH]c2c1)[C@H](CO)N(C(C)=O)CC31CCN(C(=O)CN2CCOCC2)CC1`, the outcome in assay [1], in assay [2] and in assay [3] was inactive.
As for `Nc1c(C(=O)Nc2cccc(C(=O)O)c2)sc2nc3c(cc12)CCCC3`, the result in assay [1] and in assay [2] was inactive.
As for `Cc1ccnc(N2C(=O)c3ccccc3C2Nc2ccc3c(c2)OCCO3)c1` (stereo not given), the outcome in assay [1], in assay [2] and in assay [3] was inactive.
On to `C=CCn1c(SCC(=O)Nc2ncc(Cc3ccc(C)c(Cl)c3)s2)nnc1-c1ccncc1`, for which the outcome in assay [1], in assay [2] and in assay [3] was inactive.
Regarding `O=C(CN1C(=O)c2ccccc2S1(=O)=O)c1ccc2c(c1)OCCCO2`, the result in assay [1] and in assay [2] was inactive.
Consider `Cc1nc2c(OCCC3CCCCC3)cccn2c1N(C)C(=O)CCC1CCCC1`, for which the outcome in assay [1] and in assay [2] was inactive.
For the compound `Cc1cc(Cl)ccc1OCCCC(=O)Nc1cc(S(=O)(=O)N2CCOCC2)ccc1N1CCOCC1`, the outcome in assay [1], in assay [2] and in assay [3] was inactive.
Regarding `O=C(C[C@H]1CC[C@H](NS(=O)(=O)c2cccc(F)c2)[C@@H](CO)O1)N1CCCCC1`, the result in assay [1], in assay [2] and in assay [3] was inactive.
Take `O=C(Nc1ccc(N2CCN(C(=O)c3ccc(Cl)cc3)CC2)cc1)c1cc2ccccc2o1`: the result in assay [1] and in assay [2] was inactive.
As to `Cn1cnc(S(=O)(=O)N2C[C@@H](O)COC[C@H]3O[C@H](CC(=O)NC4CCCC4)CC[C@@H]32)c1`, the call in assay [1], in assay [2] and in assay [3] was inactive.
Consider `C[C@H](CO)N1C[C@H](C)[C@H](CN(C)C(=O)Nc2ccccc2)OCCCC[C@H](C)Oc2ccc(NC(=O)NC3CCCCC3)cc2C1=O`, for which the call in assay [1], in assay [2] and in assay [3] was inactive.
For the compound `O=C(C[C@H]1C=C[C@@H](NC(=O)C2CCC2)[C@H](CO)O1)NCCCN1CCOCC1`, the outcome in assay [1], in assay [2] and in assay [3] was inactive.
`O=C(CCCc1ccccc1)Nc1cccc(C(=O)O)c1`: the call in assay [1] and in assay [2] was inactive.
In the case of `CN(C)c1ccc(C2NC(=O)c3ccccc3N2)cc1` (stereo not given), the call in assay [1] and in assay [2] was inactive.
As to `CC(C)N(C(=O)Nc1ccc2nsnc2c1)C(C)C`, the compound was classed as inactive in assay [1], in assay [2] and in assay [3].
As to `Cc1cc(C(=O)CN2C(=O)c3ccccc3S2(=O)=O)c(C)n1C(C)C`, the outcome in assay [1] and in assay [2] was inactive.
Turning to `O=C1OCCC1Sc1nnc(-c2ccc(Cl)cc2Cl)o1` (stereo not given), the compound was called inactive in assay [1] and in assay [2].
With `CCn1cc(S(=O)(=O)Nc2cccnc2)cn1`, the compound was called inactive in assay [1], in assay [2] and in assay [3].
`O=C(Nc1ccc(Cl)c(S(=O)(=O)N2CCOCC2)c1)c1ccc2c(c1)OCCO2`: the compound was called inactive in assay [1] and in assay [2].
In the case of `CC(C)c1ccc(NC(=O)N2CCN(S(=O)(=O)c3ccccc3)CC2)cc1`, the compound was classed as inactive in assay [1], in assay [2] and in assay [3].
Consider `COc1ccc(-c2nc(N)n(C(=O)c3cccs3)n2)cc1`, for which the compound was classed as inactive in assay [1], in assay [2] and in assay [3].
For `O=C(Nc1cc(S(=O)(=O)Nc2ccccc2Cl)ccc1O)c1ccc(F)cc1F`, the compound was classed as inactive in assay [1], in assay [2] and in assay [3].
As for `CCc1nnc(NC(=O)CSc2nnc3ncccn23)s1`, the compound was called inactive in assay [1], in assay [2] and in assay [3].
Consider `Cc1noc(C)c1S(=O)(=O)Nc1ccc2c(c1)C(=O)N([C@H](C)CO)C[C@H](C)[C@H](CN(C)C(=O)Nc1ccc(F)cc1)OCCCC[C@@H](C)O2`, for which the result in assay [1], in assay [2] and in assay [3] was inactive.
Regarding `O=C(NCc1ccco1)c1cc(NS(=O)(=O)c2cccc([N+](=O)[O-])c2)ccc1O`, the result in assay [1], in assay [2] and in assay [3] was inactive.
On to `CCOC(=O)C1=CCN(S(=O)(=O)c2ccccc2C)C1c1cccc(C)c1` (stereo not given), for which the outcome in assay [1], in assay [2] and in assay [3] was inactive.
As to `Cc1ccc(C(=O)n2nc(-n3cccc3)c3c(C)cc(C)nc32)cc1`, the call in assay [1] and in assay [2] was inactive.
With `COCCCNc1ccn2nc(-c3ccccc3)cc2n1`, the outcome in assay [1] and in assay [2] was inactive.
As for `O=S(=O)(Nc1ccc(O)c2ccccc12)c1ccc(OC(F)(F)F)cc1`, the outcome in assay [1] and in assay [3] was inactive.
As to `Cc1ccc(S(=O)(=O)N2CCCc3nc(-c4ccc(F)cc4)ccc32)cc1`, the call in assay [1] and in assay [3] was inactive.
Turning to `CO[C@H]1CN(C)C(=O)c2ccc(NC(=O)c3ccc(-c4ccccc4)cc3)cc2OC[C@@H](C)NC[C@@H]1C`, the result in assay [1], in assay [2] and in assay [3] was inactive.
Take `O=C(NCc1ccc(F)cc1)c1cc(C2CCCCN2S(=O)(=O)c2cccs2)on1` (stereo not given): the compound was called inactive in assay [1], in assay [2] and in assay [3].
As to `C[C@@H]1CN([C@@H](C)CO)C(=O)c2cccc(NC(=O)Nc3ccc(C(F)(F)F)cc3)c2O[C@H]1CN(C)C(=O)Nc1cccc2ccccc12`, the outcome in assay [1], in assay [2] and in assay [3] was inactive.
As to `Cc1noc(C)c1S(=O)(=O)Nc1cccc2c1O[C@H](CN(C)C(=O)Nc1ccc(F)cc1)[C@H](C)CN([C@H](C)CO)C2=O`, the outcome in assay [1], in assay [2] and in assay [3] was inactive.
As to `C[C@H](CO)N1C[C@H](C)[C@@H](CN(C)CC2CCOCC2)Oc2ncc(Br)cc2C1=O`, the result in assay [1], in assay [2] and in assay [3] was inactive.
Take `CCN(C(=O)COC(=O)C12CC3CC(CC(O)(C3)C1)C2)c1c(N)n(Cc2ccccc2)c(=O)[nH]c1=O`: the compound was called inactive in assay [1], in assay [2] and in assay [3].
`C[C@@H]1CN([C@@H](C)CO)C(=O)c2cc(NS(C)(=O)=O)ccc2O[C@@H](C)CCCCO[C@@H]1CN(C)Cc1ccc(C(F)(F)F)cc1`: the call in assay [1], in assay [2] and in assay [3] was inactive.
In the case of `O=C(CC1CS(=O)(=O)CC1CC(=O)Nc1ccc2c(c1)OCCO2)Nc1ccc2c(c1)OCCO2` (stereo not given), the result in assay [1], in assay [2] and in assay [3] was inactive.
Turning to `CC(=O)Nc1cccc(-c2ccnc3c2CC(C(=O)NCc2cccnc2)O3)c1` (stereo not given), the result in assay [1], in assay [2] and in assay [3] was inactive.
Take `CC(C)(C)NC(=O)c1cccc(NC(=O)c2ccc3c(c2)C(=O)N(C(C)(C)C)C3=O)c1`: the result in assay [1], in assay [2] and in assay [3] was inactive.
For the compound `C[C@H]1CCCCO[C@H](CN(C)C(=O)Nc2cccc3ccccc23)[C@@H](C)CN([C@@H](C)CO)C(=O)c2cc(NS(=O)(=O)c3cn(C)cn3)ccc2O1`, the call in assay [1], in assay [2] and in assay [3] was inactive.
For the compound `COc1ccc(NC(=O)N(C)C[C@@H]2OCCCC[C@H](C)Oc3ccc(NC(=O)NC4CCCCC4)cc3C(=O)N([C@H](C)CO)C[C@@H]2C)cc1`, the compound was called inactive in assay [1], in assay [2] and in assay [3].
With `C[C@H](CO)N1C[C@H](C)[C@H](CN(C)C(=O)Nc2ccc(F)cc2)OCCCC[C@H](C)Oc2ccc(NC(=O)NC3CCCCC3)cc2C1=O`, the compound was classed as inactive in assay [1], in assay [2] and in assay [3].
Take `Cc1cccn2c(CNCC3(c4ccccc4)CCCC3)c(C(=O)N3CCOCC3)nc12`: the compound was classed as inactive in assay [1], in assay [2] and in assay [3].
Consider `CCOC(=O)C(C)N1c2cccc3cccc(c23)S1(=O)=O` (stereo not given), for which the compound was called inactive in assay [1], in assay [2] and in assay [3].
For `CC(C)NC(=O)Nc1ccc2c(c1)C(=O)N([C@H](C)CO)C[C@@H](C)[C@H](CN(C)S(C)(=O)=O)OCCCC[C@H](C)O2`, the compound was classed as inactive in assay [1], in assay [2] and in assay [3].
`COc1ccccc1C=NNC(=O)c1ccncc1`: the outcome in assay [1], in assay [2] and in assay [3] was inactive.
With `CO[C@H]1CN(C)C(=O)c2ccc(NC(=O)C3CC3)cc2OC[C@@H](C)N(C(=O)Cc2ccccn2)C[C@H]1C`, the compound was called inactive in assay [1], in assay [2] and in assay [3].
With `COc1ccc(-c2noc(CCC(=O)N3CCN(c4ccc(Cl)cc4)CC3)n2)cc1`, the compound was called inactive in assay [1], in assay [2] and in assay [3].
As to `C[C@H](CO)N1C[C@H](C)[C@@H](CN(C)S(=O)(=O)c2cccs2)Oc2c(cccc2N(C)C)C1=O`, the result in assay [1], in assay [2] and in assay [3] was inactive.
Regarding `C[C@@H]1CN([C@H](C)CO)C(=O)c2c(c3ccccc3n2C)-c2ccccc2CO[C@H]1CN(C)S(=O)(=O)c1cn(C)cn1`, the compound was called inactive in assay [1], in assay [2] and in assay [3].
With `CC1(c2ccccc2Cl)NC(=O)N(CC(=O)N2CCc3ccccc32)C1=O` (stereo not given), the compound was called inactive in assay [1], in assay [2] and in assay [3].
Take `O=C(Cc1ccccc1Cl)Nc1cccnc1`: the outcome in assay [1], in assay [2] and in assay [3] was inactive.
For `C[C@H](CO)N1C[C@H](C)[C@H](CN(C)Cc2ccccc2)Oc2c(NS(=O)(=O)c3cn(C)cn3)cccc2C1=O`, the outcome in assay [1], in assay [2] and in assay [3] was inactive.
Regarding `COc1ccc(S(=O)(=O)Nc2ccc3c(c2)C(=O)N([C@H](C)CO)C[C@H](C)[C@H](CN(C)S(=O)(=O)c2ccc(F)cc2)OCCCC[C@@H](C)O3)cc1`, the outcome in assay [1], in assay [2] and in assay [3] was inactive.
As to `N#C[C@H]1[C@@H](c2ccc(C3=CCCCC3)cc2)[C@H](CO)N1C(=O)c1ccccn1`, the result in assay [1] and in assay [3] was inactive.
In the case of `O=C(c1ccc(F)cc1)N1CC(=O)N2[C@@H](CO)[C@@H](c3ccc(C#CC4CCCC4)cc3)[C@@H]2C1`, the compound was called inactive in assay [1], in assay [2] and in assay [3].
In the case of `COCC#Cc1ccc2c(c1)O[C@H](CN(C)S(=O)(=O)c1cccc(F)c1)[C@@H](C)CN([C@H](C)CO)S2(=O)=O`, the call in assay [1] and in assay [3] was inactive.
Turning to `CCCCC(=O)N(C)c1c(C)nc2ccc(C(=O)N3CCCCC3)cn12`, the result in assay [1], in assay [2] and in assay [3] was inactive.
As to `C[C@@H]1CN([C@H](C)CO)C(=O)c2cc(C#CCN(C)C)cnc2O[C@@H]1CN(C)C(=O)CN1CCOCC1`, the compound was called inactive in assay [1], in assay [2] and in assay [3].
